Experimental data taken from PubChem BioAssay AID1159580 (chemical genetic matrix, 2015).
The campaign covered roughly 5,500 compounds. About 2,000 (36%) were called active. Not shown: some 18% with an inconclusive outcome. The list shows a part of the results. Values without a mark were called inactive. Cut-off read from the data, not from the text of the source: active = normalized growth mostly below about 0.91 (no sharp cut-off); inconclusive = no clear call, values can overlap the other calls; inactive = mostly above about 0.92.

Assay: chemical genetic growth profiling, strain panel (AID 1159580);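 note: tested at 20 µM; growth read once vehicle control cultures reached saturation at 30 °C; 1 = growth at the plate median or of vehicle wells; lower values mean less growth of the strain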
Conditions: S. cerevisiae deletion strains, growth OD
[1] = locus YAL040C, strain CLN3, active compounds read low
[2] = locus YCL061C, strain MRC1 (second series), active compounds read low
[3] = locus YDR363W, strain ESC2, active compounds read low
[4] = locus YER002W, strain NOP16, active compounds read low
[5] = locus YJR075W, strain HOC1, active compounds read low
[6] = locus YMR263W, strain SAP30, active compounds read low
[7] = locus YMR307W, strain GAS1, active compounds read low
[8] = locus YNL128W, strain TEP1, active compounds read low
[9] = locus YNL175C, strain NOP13, active compounds read low
[10] = locus YNL197C, strain WHI3, active compounds read low
[11] = locus YNL224C, strain SQS1, active compounds read low
[12] = locus YOR083W, strain WHI5 (second series), active compounds read low
[13] = locus YAL013W, strain DEP1, active compounds read low
[14] = locus YGR078C, strain PAC10, active compounds read low
[15] = locus YPL241C, strain CIN2, active compounds read low

S=C(NC1CCCCC1)N1CCC(c2cnc[nH]2)CC1 gave a normalized growth [1] of 1.01, a normalized growth [2] of 0.998 and a normalized growth [3] of 1.01. It also gave a normalized growth [4] of 0.994, a normalized growth [5] of 1 and a normalized growth [6] of 1.01. For the same molecule, the normalized growth [7] was 0.996, the normalized growth [8] was 0.984 and the normalized growth [9] was 1. For the same molecule, the normalized growth [10] was 0.974, the normalized growth [11] was 0.986 and the normalized growth [12] was 1.02. The normalized growth (locus YPL055C, strain LGE1, active compounds read low) was 0.993.

Molecule Cc1cccc(/C=C/c2ccccc2)n1 has a normalized growth [13] of 1, a normalized growth [1] of 0.984 and a normalized growth [2] of 1.01. For the same molecule, the normalized growth [3] was 1.04, the normalized growth [4] was 0.975 and the normalized growth [14] was 1.01. For the same molecule, the normalized growth [7] was 0.995, the normalized growth (locus YNL153C, strain GIM3, active compounds read low) was 0.93 and the normalized growth [9] was 0.963. It also gave a normalized growth [10] of 0.986, a normalized growth [11] of 0.989 and a normalized growth [12] of 0.923. It also gave a normalized growth [15] of 1.02.

Work on CC(COc1ccc(/C=C/c2ccccc2)cc1)[N+](C)(C)C (stereo not drawn) yielded a normalized growth [13] of 0.942, a normalized growth [1] of 1.02 and a normalized growth [2] of 0.982. The normalized growth (locus YDR150W, strain NUM1, active compounds read low) was 0.926 (active), the normalized growth [3] was 0.914 and the normalized growth [4] was 0.989. For the same molecule, the normalized growth [14] was 0.99, the normalized growth [5] was 0.878 (active) and the normalized growth [6] was 1.01. It also gave a normalized growth [7] of 0.994, a normalized growth [8] of 1.03 and a normalized growth [9] of 0.999. The normalized growth [10] was 0.996, the normalized growth [11] was 1.12 [resistant] (active) and the normalized growth [12] was 0.816 (active). The normalized growth [15] was 0.98.

For OC(COc1ccc(F)cc1)(c1ccccc1)c1ccccc1, the normalized growth (locus YAR019C, strain CDC15, active compounds read low) was 0.955, the normalized growth (locus YBL105C, strain PKC1, active compounds read low) was 0.953 and the normalized growth (locus YBR135W, strain CKS1, active compounds read low) was 0.965. For the same molecule, the normalized growth (locus YBR136W, strain MEC1, active compounds read low) was 0.968, the normalized growth (locus YBR160W, strain CDC28, active compounds read low) was 0.951 and the normalized growth (locus YDL017W, strain CDC7, active compounds read low) was 0.955. For the same molecule, the normalized growth (locus YDL028C, strain MPS1, active compounds read low) was 0.977, the normalized growth (locus YDL101C, strain DUN1, active compounds read low) was 0.939 and the normalized growth (locus YDL108W, strain KIN28, active compounds read low) was 0.982. It also gave a normalized growth (locus YDL132W, strain cdc53, active compounds read low) of 0.955, a normalized growth (locus YDL214C, strain PRR2, active compounds read low) of 0.964 and a normalized growth (locus YDR052C, strain DBF4, active compounds read low) of 0.965. The normalized growth (locus YDR054C, strain cdc34, active compounds read low) was 0.949, the normalized growth (locus YDR226W, strain ADK1, active compounds read low) was 0.955 and the normalized growth (locus YDR477W, strain SNF1, active compounds read low) was 0.985. The normalized growth (locus YER123W, strain YCK3, active compounds read low) was 0.969, the normalized growth (locus YER133W, strain GLC7, active compounds read low) was 0.993 and the normalized growth (locus YFL009W, strain cdc4, active compounds read low) was 0.954. The normalized growth (locus YFL029C, strain CAK1, active compounds read low) was 0.957, the normalized growth (locus YFR003C, strain YPI1, active compounds read low) was 0.961 and the normalized growth (locus YFR019W, strain FAB1, active compounds read low) was 0.974. It also gave a normalized growth (locus YFR028C, strain CDC14, active compounds read low) of 0.964, a normalized growth (locus YGR040W, strain KSS1, active compounds read low) of 0.998 and a normalized growth (locus YGR052W, strain FMP48, active compounds read low) of 1.1. For the same molecule, the normalized growth (locus YGR092W, strain DBF2, active compounds read low) was 0.939, the normalized growth (locus YHR030C, strain SLT2, active compounds read low) was 1.14 and the normalized growth (locus YHR079C, strain IRE1, active compounds read low) was 1.09. It also gave a normalized growth (locus YHR082C, strain KSP1, active compounds read low) of 1.1, a normalized growth (locus YHR205W, strain SCH9, active compounds read low) of 0.977 and a normalized growth (locus YIL147C, strain SLN1, active compounds read low) of 0.966. For the same molecule, the normalized growth (locus YJL095W, strain BCK1, active compounds read low) was 1.1, the normalized growth (locus YJL128C, strain PBS2, active compounds read low) was 0.913 and the normalized growth (locus YJL157C, strain FAR1, active compounds read low) was 0.968. For the same molecule, the normalized growth (locus YJR016C, strain ILV3, active compounds read low) was 0.959, the normalized growth (locus YJR066W, strain TOR1 (second series), active compounds read low) was 1.01 and the normalized growth (locus YJR066W, strain TOR1, active compounds read low) was 1.15. For the same molecule, the normalized growth (locus YKL048C, strain ELM1, active compounds read low) was 0.95, the normalized growth (locus YKL067W, strain YNK1, active compounds read low) was 0.961 and the normalized growth (locus YKL101W, strain HSL1, active compounds read low) was 0.962. The normalized growth (locus YKL193C, strain SDS22, active compounds read low) was 0.959, the normalized growth (locus YKL203C, strain TOR2, active compounds read low) was 1.07 and the normalized growth (locus YLR113W, strain HOG1, active compounds read low) was 0.971. The normalized growth (locus YLR133W, strain CKI1, active compounds read low) was 0.955, the normalized growth (locus YLR403W, strain SFP1, active compounds read low) was 0.983 and the normalized growth (locus YML070W, strain DAK1, active compounds read low) was 0.973. It also gave a normalized growth (locus YMR001C, strain CDC5, active compounds read low) of 0.954, a normalized growth (locus YMR205C, strain PFK2 (second series), active compounds read low) of 0.968 and a normalized growth (locus YMR277W, strain FCP1, active compounds read low) of 0.961. It also gave a normalized growth (locus YNL006W, strain LST8, active compounds read low) of 0.97, a normalized growth (locus YNL020C, strain ARK1, active compounds read low) of 0.959 and a normalized growth (locus YNL161W, strain CBK1, active compounds read low) of 0.958. The normalized growth (locus YNL183C, strain NPR1, active compounds read low) was 1.12, the normalized growth (locus YNL207W, strain RIO2, active compounds read low) was 0.971 and the normalized growth (locus YNL222W, strain SSU72, active compounds read low) was 0.962. It also gave a normalized growth (locus YNL307C, strain MCK1 (second series), active compounds read low) of 0.961, a normalized growth (locus YOL078W, strain AVO1, active compounds read low) of 0.967 and a normalized growth (locus YOL136C, strain PFK27, active compounds read low) of 0.98. It also gave a normalized growth (locus YOR061W, strain CKA2, active compounds read low) of 0.969, a normalized growth (locus YOR119C, strain RIO1, active compounds read low) of 1.02 and a normalized growth (locus YOR231W, strain MKK1, active compounds read low) of 1.06. It also gave a normalized growth (locus YOR329C, strain SCD5, active compounds read low) of 0.956, a normalized growth (locus YPL031C, strain PHO85, active compounds read low) of 0.985 and a normalized growth (locus YPL153C, strain RAD53, active compounds read low) of 1. For the same molecule, the normalized growth (locus YPL204W, strain HRR25, active compounds read low) was 0.991, the normalized growth (locus YPL209C, strain IPL1, active compounds read low) was 0.956 and the normalized growth (locus YPL256C, strain CLN2, active compounds read low) was 1.02. The normalized growth (locus YPR025C, strain CCL1, active compounds read low) was 0.954, the normalized growth (locus YPR106W, strain ISR1, active compounds read low) was 0.954 and the normalized growth (locus YPR111W, strain DBF20, active compounds read low) was 0.949. For the same molecule, the normalized growth (strain NNK1, active compounds read low) was 0.956 and the normalized growth (strain TSCII, active compounds read low) was 0.957.
